A549 tox-1: counter-screen for Nrf2 inhibitors: cytotoxicity in A549 cells. Potency, µM (titrated, usually from 46 µM), hits mostly inhibitors. A549 ARE-Fluc cells, CellTiter-Fluor viability, 18-24 h. hit rate 0.16% among 390,000
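A549 ARE_Fluc cells in 5% FBS OPTI-MEM were exposed to compounds in concentration-response for 18-24 h at 37 deg C. Viability was read by CellTiter-Fluor fluorescence (Ex 405/Em 525) after 30 min, before the luciferase read.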
ATXN2 expr inh: inhibitors of ATXN2 expression; HEK-293 ATXN2-luciferase reporter, luminescence, 24 h; Potency, µM (highest dose often 57 µM), hits mostly inhibitors; hit rate 0.72% among 360,000; also: nearly all actives have a fitted effect of over 55% in size
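ATXN2-luciferase reporter cells (luciferase flanked by upstream and downstream ATXN2 gene portions) were treated 24 h at 37 °C with compounds at up to 57 uM. SteadyGlo luminescence gave expression; GF-AFC fluorescence gave viability.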
Nrf2 activator: Nrf2 pathway activation. hit rate 0.31% among 410,000. AID 624171. Potency, µM (titrated, usually from 46.1 µM), most hits filed as activators. AREc32 ARE-luciferase reporter (MCF7-derived line), luminescence, 24 h; also: nearly all actives have a fitted effect of over 65% in size
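Reporter line AREc32 (ARE-Fluc), seeded overnight in OPTI-MEM with 5% FBS; compound pin-transferred, 24 hr at 37 deg C, 5% CO2; luminescent read-out.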
Nrf2 inh: blocks Nrf2 signaling; A549 ARE-Fluc reporter, luciferase luminescence, 18-24 h; AID 504444; hit rate 2.1% among 360,000; Potency, µM (titrated, usually from 46 µM), actives largely listed as inhibitors; also: nearly all actives have a fitted effect of over 60% in size
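Concentration-response testing used A549 ARE_Fluc cells at 5000 cells/well. Following an 18-24 h compound incubation, viability was read by fluorescence (Ex 405/Em 525) and luciferase output by luminescence.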
S2 tox: reduces viability in counter-screen for ATXN expression inhibitors | S2 cells (HEK-293 line with an ATXN2-luciferase reporter) viability, CellTiter-Fluor protease fluorescence, 24 h | Potency, µM (highest dose often 56.7 µM), usual class: cytotoxic | hit rate 0.49% among 400,000 | AID 651635; also: nearly all actives have a fitted effect of over 40% in size
FLuc counter 3: blocks purified firefly luciferase in Nrf2 counterscreen. purified firefly luciferase, luminescence inhibition. AID 720522. hit rate 4% among 1,400. Potency, µM (top dose mostly 57.5 µM), hits mostly inhibitors. shares compounds with Nrf2 inh; also: nearly all actives have a fitted effect of over 65% in size
Target sequence (P08659 whole entry, looked up): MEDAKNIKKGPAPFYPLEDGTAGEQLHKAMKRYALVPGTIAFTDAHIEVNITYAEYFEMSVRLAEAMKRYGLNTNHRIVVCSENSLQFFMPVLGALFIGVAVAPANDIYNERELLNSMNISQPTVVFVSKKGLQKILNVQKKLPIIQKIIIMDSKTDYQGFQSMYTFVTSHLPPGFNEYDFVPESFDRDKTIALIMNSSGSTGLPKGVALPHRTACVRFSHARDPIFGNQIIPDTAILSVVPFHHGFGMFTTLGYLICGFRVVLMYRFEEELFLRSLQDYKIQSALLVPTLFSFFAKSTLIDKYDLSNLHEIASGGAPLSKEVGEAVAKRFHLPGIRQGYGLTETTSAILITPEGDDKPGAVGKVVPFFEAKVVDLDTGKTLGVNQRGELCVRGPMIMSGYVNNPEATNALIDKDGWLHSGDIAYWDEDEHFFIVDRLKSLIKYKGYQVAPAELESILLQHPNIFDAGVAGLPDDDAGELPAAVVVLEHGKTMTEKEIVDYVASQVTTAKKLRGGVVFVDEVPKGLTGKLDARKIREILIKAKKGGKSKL
A549 tox-2: toxic to A549 ARE-Fluc cells in Nrf2 counterscreen. shares compounds with Nrf2 inh. A549 ARE-Fluc cells, cytotoxicity counterscreen. Potency, µM (titrated, usually from 46.1 µM), hits mostly inhibitors. hit rate 2% among 1,400. AID 720523;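 also: cells exposed to compounds for 18 to 24 hours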
ARE-Fluc inh: confirmation of Nrf2 inhibitors in A549 ARE reporter cells; shares compounds with Nrf2 inh; A549 ARE-firefly luciferase reporter, luminescence; Potency, µM (highest dose often 46.1 µM), usual class: inhibitors; hit rate 74% among 1,400; AID 720524; also: nearly all actives have a fitted effect of over 65% in size
A number is an active result; . = inactive; ? = inconclusive; / = no result given; [ ] = another dose, or the depositor's remark. Shown are actives, neighbours in structure and some others; about 2.9% of the full set was active somewhere. Calls follow the shape of the dose curve; as a rule, active = well fitted curve in the direction sought with a large enough effect; inconclusive = small, poorly fitted or top-dose-only effect, or another doubt; inactive = no such curve, though single readings can be large; an effect the other way counts as inactive or inconclusive.

SMILES	A549 tox-1	ATXN2 expr inh	Nrf2 activator	Nrf2 inh	S2 tox	FLuc counter 3	A549 tox-2	ARE-Fluc inh
Cc1ccc(N(CC(=O)NCCSc2ccccc2)S(=O)(=O)c2ccc(F)cc2)cc1	.	.	.	.	?	/	/	/
CCn1c(SCC(=O)Nc2cccc(OC)c2)nc2ccccc2c1=O	.	.	.	8.2µM	.	.	.	.
COc1ccc2c(c1)CCc1c(C(=O)Nc3c(C)nn(Cc4ccc(Cl)c(Cl)c4)c3C)noc1-2	.	/	.	4.6µM	/	.	.	9.2µM
Cc1cc(Nc2ccccc2C(=O)O)n(-c2ccc([N+](=O)[O-])cc2)n1	?	/	.	6.5µM	.	.	.	?
Cn1cc(S(=O)(=O)N2CCc3ccccc32)cc1C(=O)NC(C)(C)C	.	.	.	2.1µM	.	.	.	4.6µM
O=C(CN1CCOCC1)N1N=C(c2cccs2)CC1c1cccs1 (stereo unspecified)	.	.	.	.	.	/	/	/
Cc1noc(C)c1-c1cccc(-c2nn3c(=O)cc(N4CCNCC4)nc3s2)c1	.	/	/	.	/	/	/	/
CCOC(=O)c1ccc(N2C(=O)c3[nH]nc(-c4ccccc4)c3C2c2cccs2)cc1 (stereo unspecified)	?	/	.	?	/	/	/	/
Cc1ccc2cc(CN(C(=O)c3ccc4c(c3)OCO4)C3CC3)c(N(C)C)nc2c1	/	/	/	/	.	/	/	/
COc1ccccc1C(=O)Nc1ccccc1C(=O)OCc1cc(=O)n2c(C)csc2n1	.	/	.	/	/	/	/	/
COc1cc(-c2nc(C(=O)NC3CCN(Cc4ccccc4)CC3)cc3c2[nH]c2ccccc23)cc(OC)c1OC	.	.	.	.	.	/	/	/
CCCCNC(=O)c1cccc(-n2cnc3cccnc32)c1C	.	/	.	.	/	/	/	/
O=C(CSC1=NCCS1)Nc1ccnc2ccccc12	.	.	.	5.2µM	.	.	.	7.3µM
CCOC(=O)Cc1csc(NC(=O)c2cc3c(s2)CCCC3)n1	.	.	.	/	.	/	/	/
CCC(=O)[C@@]1(C)[C@H](C)C[C@H]2[C@@H]3CCC4=CC(=O)C=C[C@]4(C)[C@H]3[C@@H](O)C[C@@]21C	.	.	.	0.016µM	.	.	.	0.018µM
CCC(=O)Oc1ccc2c(c1)CC[C@@H]1[C@@H]2CC[C@]2(C)[C@@H](OC(=O)CC)CC[C@@H]12	/	/	/	/	.	/	/	/
CN(c1ccccc1)c1nc(C#N)nc(N2CCOCC2)n1	.	/	/	8.2µM	/	.	.	?
CCOC(=O)C1=C(CN(C)Cc2ccccc2)NC(=O)NC1c1ccc(OC)cc1 (stereo unspecified)	.	/	.	.	/	/	/	/
COc1cc(C(=O)NCc2cccnc2)ccc1OCC(=O)Nc1cccc(C(F)(F)F)c1	.	.	.	6.5µM	.	.	.	16µM
CN(CC(=O)Nc1ccc(OC(F)(F)F)cc1)C(=O)c1ccc(N2CCCC2=O)cc1	.	.	.	2.9µM	.	.	.	5.2µM
COc1ccc(NS(=O)(=O)c2cc(NC(=O)Cc3n[nH]c(=O)c4ccccc34)ccc2OC)cc1	.	.	.	.	.	/	/	/
CC(=O)N1CCCc2cc(S(=O)(=O)N3CCCC(C(=O)Nc4ccc(F)cc4F)C3)ccc21 (stereo unspecified)	.	.	.	/	.	/	/	/
O=C1CCc2cc(S(=O)(=O)Nc3ccccc3-c3ccccc3)ccc2N1	.	/	/	.	/	/	/	/
Cc1cc(=O)n(CC(=O)N2CCN(c3ccccc3F)CC2)c2c1c(C)nn2C	.	/	.	8.2µM	/	.	.	?
CCOC(=O)c1c(NC(=O)CC2SC(N)=NC2=O)sc2c1CCCC2 (stereo unspecified)	.	.	.	1.6µM	.	.	.	?
SMILES	A549 tox-1	ATXN2 expr inh	Nrf2 activator	Nrf2 inh	S2 tox	FLuc counter 3	A549 tox-2	ARE-Fluc inh
Cc1ccc2[nH]cc(/C=C/c3cc[n+](C)cc3)c2c1	.	?	.	1.8µM	.	.	.	1.3µM
COc1ccc(C(=O)N2CCN(c3ccc([N+](=O)[O-])c(NCCc4ccc(OC)c(OC)c4)c3)CC2)cc1	?	.	.	2.9µM	.	.	.	5.8µM
CC(C)Cc1ccc(C(C)/C=C2/CCC(CN3CCCCC3)C2=O)cc1 (stereo unspecified)	.	?	12.6µM	.	/	/	/	/
COc1ccc(-c2csc(/C(C#N)=C\c3ccc(O)c([N+](=O)[O-])c3)n2)cc1OC	.	.	.	.	.	/	/	/
COc1cc(OC)cc(-c2cc3nc(C)c(CCC(=O)NC(C)CCc4ccco4)c(C)n3n2)c1 (stereo unspecified)	.	?	.	?	.	/	/	/
Oc1ccc(-c2cnc3ccccc3n2)cc1	.	.	.	?	/	/	/	/
O=C(Nc1nc(-c2ccc(S(=O)(=O)N3CCOCC3)cc2)cs1)c1ccccc1	.	?	.	4.6µM	?	?	.	/
Cc1sc2ncnc(NCCc3ccc(S(N)(=O)=O)cc3)c2c1C	.	?	.	2.3µM	.	.	.	6.5µM
COc1cc(C2CC(=O)c3c([nH]c(C(=O)OC4CCCC4)c3C)C2)cc(OC)c1OC (stereo unspecified)	?	.	.	5.8µM	32µM	.	?	12µM
O=NNc1nc2ccccc2n1Cc1ccccc1	?	?	.	6.5µM	.	.	.	6.5µM
Nc1ccc(S(=O)(=O)N2CCN(S(=O)(=O)c3c(F)cccc3F)CC2)cc1	.	/	/	.	/	/	/	/
CCOC(=O)c1c(NC(=O)CN(CC)CC)sc2c1CCN(C(=O)OCC)C2	.[1.84 µM]	.	.	?	.	/	/	/
CCc1cccc(C)c1NC(=O)CSc1nnc(N)s1	.	/	.	.	/	/	/	/
COc1ccc(OC)c(CCNC(=O)C(C)n2nc(C)c3c(C)n(-c4ccc(C)cc4)nc3c2=O)c1 (stereo unspecified)	?	/	.	6.5µM	?	.	?	3.7µM
Clc1ccc(-c2noc(CSc3nnc(-c4ccncc4)n3-c3ccccc3)n2)cc1	?	?	.	2.3µM	.	.	.	13µM
O=C(O)c1ccccc1C(=O)Nc1ccc(-c2ccccc2)cc1	/	.	/	/	/	/	/	/
Cc1cc(C)c(S(=O)(=O)c2ccccc2)c(OC(=O)c2c(Cl)cc(Cl)cc2Cl)n1	?	.	.	16.4µM	?	/	/	/
COC(=O)c1ccc(C(=O)N2CCc3c(C(=O)NC(C)c4ccco4)c(OC)cc(=O)n3CC2)cc1 (stereo unspecified)	/	/	/	/	.	/	/	/
Cc1cnc2ccc3ccccc3c2c1C	/	/	/	/	/	?	.	6.5µM
C[C@H](CSC(=O)c1ccccc1)C(=O)N1C[C@@H](Sc2ccccc2)C[C@H]1C(=O)O	/	/	/	/	.	/	/	/
N#C/C(=C/c1ccc(Sc2nc3ccccc3[nH]2)o1)c1cccc(F)c1	26µM	?	.	21µM	.	/	/	/
